The entries come from a sample that favours hits as a whole.
ALOX12 inh – Primary qHTS assay for inhibitors of human arachidonate 12S-lipoxygenase (ALOX12): Round 2; purified 12hLO, xylenol orange hydroperoxide absorbance; Potency, µM (highest dose often 108 µM), without a hit: top-dose activity change, negative = inhibition, actives largely listed as inhibitors; 580,000 compounds, 1.1% hits; AID 1671190, 2021; note: potency is the fitted concentration of half-maximal effect
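Hydroperoxide product was detected by ferrous iron/xylenol orange as the 573 to 405 nm absorbance ratio. Arachidonic acid at 40 uM (final) was turned over for 30 min at room temperature by 150 nM human 12hLO, pH 7.0 Hepes buffer, after 15 min compound preincubation.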
TDP1 cell CPT – qHTS for Inhibitors of human tyrosyl-DNA phosphodiesterase 1 (TDP1): qHTS in cells in presence of CPT. chicken DT40 Tdp1-/-;hTDP1 cells + 20 nM CPT, ATP luminescence, 48 h. AID 686979, 2013. Potency, µM (series often up to 46.2 µM), for inactives: at the top dose activity change, negative = growth inhibition, most hits filed as inhibitors. 420,000 compounds, 12% hits; note: potency is the fitted concentration of half-maximal effect; nearly all actives have a fitted effect of over 55% in size
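Chicken DT40 Tdp1-/- cells stably complemented with human TDP1 were seeded at 400 cells/well in medium containing 20 nM camptothecin, exposed to pin-transferred compounds, and grown at 37 °C for at least 48 hr. Viability was read as ATP luminescence.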
TDP1 cell noCPT – qHTS for Inhibitors of human tyrosyl-DNA phosphodiesterase 1 (TDP1): qHTS in cells in absence of CPT; Potency, µM (titrated, usually from 46.2 µM), inactives show at the highest dose activity change, negative = growth inhibition, most hits filed as inhibitors; 420,000 compounds, 15% hits; DT40 Tdp1-/- hTDP1 cells, no CPT, ATP luminescence, 48 h; note: potency is the fitted concentration of half-maximal effect; nearly all actives have a fitted effect of over 55% in size
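Readout: luminescence from CellTiter-Glo after 30 min in the dark at RT. Cells: DT40 Tdp1-/- with stable hTDP1, 400/well. Exposure: compounds alone, ≥48 hr, 37 °C.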
IL1B secr inh – qHTS for Inhibitors of Inflammasome Signaling: IL-1-beta AlphaLISA Primary Screen; THP-1 LPS/ATP IL-1B secretion, AlphaLISA, 16 h; hits give low values; activity change, % at 57.5 µM; 360,000 compounds, 4.7% hits; AID 743279, 2014; in the data active = activity change below about -50%; inconclusive = mostly about -30% to -49%
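THP-1 cells pretreated 1 hr with compounds (up to 57.5 uM final), then stimulated with LPS (250 ng/mL final) plus ATP (1.25 mM final); secreted IL-1B measured by AlphaLISA after 16 hr, decreased signal indicating inhibition.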
HT1080-NT tox – qHTS for induction of synthetic lethality in tumor cells producing 2HG: qHTS for the HT-1080-NT fibrosarcoma cell line; HT-1080-NT fibrosarcoma viability, CellTiter-Glo ATP luminescence, 48 h; Potency, µM (titrated, usually from 46.1 µM), for inactives: top-dose activity, negative = less viability, most hits filed as cytotoxic; 360,000 compounds, 1.6% hits; AID 686970, 2013;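 note: NT is the 2HG producing partner of a matched IDH1 knockdown line; potency is the fitted concentration of half-maximal effect; 0% = DMSO-treated cells and -100% = media-only wells without cells; nearly all actives have a fitted effect of over 55% in size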
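A 48-hour cytotoxicity screen used HT-1080-NT cells plated 2 hours before compound delivery. ATP-based CellTiter-Glo luminescence measured viability, normalized to DMSO and no-cell controls.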
HT1080 IDH1KD tx – qHTS for induction of synthetic lethality in tumor cells producing 2HG: qHTS for the HT-1080-IDH1KD cell line; 360,000 compounds, 2% hits; AID 686971, 2013; Potency, µM (doses to about 46.1 µM), without a hit: at the top dose activity, negative = toxicity, usual class: cytotoxic; HT-1080 IDH1 knockdown viability, ATP luminescence, 48 h;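 note: potency is the fitted concentration of half-maximal effect; 0% = DMSO wells and -100% = cell-free medium wells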
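In this qHTS, HT-1080 cells depleted of IDH1 are exposed for 48 h at 37 °C to compound titrations. Toxicity is scored from CellTiter-Glo luminescence, with DMSO as full viability and medium alone as none.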
An asterisk follows results filed as active; i = inactive; ? = inconclusive; . = not tested or not shown; [ ] = remark or other dose. Unless noted, calls come from the whole dose curve; as a rule, active = well fitted curve in the direction sought with a large enough effect; inconclusive = small, poorly fitted or top-dose-only effect, or another doubt; inactive = no such curve, though single readings can be large; an effect the other way counts as inactive or inconclusive. Unless noted, % is set by controls: 0 for no effect and ±100 for the full control effect.

SMILES	ALOX12 inh	TDP1 cell CPT	TDP1 cell noCPT	IL1B secr inh	HT1080-NT tox	HT1080 IDH1KD tx
COc1ccccc1NC(=O)C1=C(C)NC2=C(C(=O)CC(c3ccc(OC)c(OC)c3)C2)C1c1coc2ccccc2c1=O (configuration not stated)	-26%	?	?	-24	-1%	-12%
Cc1cc2ccccn2c1C(=O)c1cc([N+](=O)[O-])cc([N+](=O)[O-])c1	-7%	-20%	-23%	42	-4%	-2%
Cc1ccccc1CCNC(=O)c1ccc2c(c1)c(C)c(C)n2Cc1ccccc1	-11%	18µM*	?	.	.	.
COc1ccc(N(C)S(=O)(=O)c2cccc(C(=O)N3CCN(c4cccc(C)c4C)CC3)c2)cc1	49%	?	16µM*	?	7%	1%
CCC1Nc2ncnc(N3CCN(c4ccccc4)CC3)c2N(Cc2ccc(Br)cc2)C1=O (configuration not stated)	?	21µM*	?	?	-1%	-3%
CCOc1ccc(N(CC)S(=O)(=O)N2CCCC(C(=O)Nc3ccc(OC)c(Cl)c3)C2)cc1 (configuration not stated)	2%	16µM*	23µM*	.	.	.
Cc1cccc(/C=C2\CCC(=C3SCCCS3)C2=O)c1	0%	?	15µM*	-3	-2%	-2%
COc1ccc(-c2nc3cc(NC(=O)c4cc5ccccc5o4)ccc3o2)cc1	0%	?	16µM*	.	.	.
CN(C)c1ncnc2scc(-c3ccc(Cl)cc3)c12	-19%	.	.	.	.	.
CC(C)(C)c1ccc(NC(=S)NCc2cccs2)cc1	32µM*	?	?	9	?	?
CCOc1ccc(-c2cc(NC(=O)Cn3ncc4c3-c3ccccc3OC4)on2)cc1OCC	1%	-3%	-4%	10	-21%	-20%
Cc1ccc(-c2nnn(CC(=O)N(CC(=O)NC3CCCCC3)c3ccc(F)c(Cl)c3)n2)o1	262%	13µM*	21µM*	27	?	18µM*
N=c1c(C(=O)NCCN2CCOCC2)cc2c(=O)n3ccccc3nc2n1CCc1ccccc1	-26%	?	23µM*	2	21%	12%
CCOc1ccc(-c2ccc(SCC(=O)NC3CCCCC3)nn2)cc1	i	-10%	-4%	12	6%	0%
CC12CCC(C(=O)N3CCC(Cc4ccccc4)CC3)(C(=O)C1=O)C2(C)C (configuration not stated)	-7%	11%	?	-102*	-18%	-1%
CCN(CC)S(=O)(=O)c1ccc(NC(=O)C2CCCN(C(=O)c3ccc(Cl)cc3)C2)cc1 (configuration not stated)	?	16µM*	23µM*	-9	-5%	-3%
O=C(NCc1ccncc1)c1cc(CN2CCC(Cc3ccccc3)CC2)on1	53%	.	.	.	.	.
Cc1ccc(NC(=O)COc2cccc3ccc(C)nc23)c(Br)c1	4%	?	23µM*	0	-4%	-8%
Oc1ccc(N2CCN(Cc3c(-c4ccccc4)nc4ccccn34)CC2)cc1	?	?	15µM*	-12	-19%	-18%
COc1ccc(CCNc2oc(Cc3cccc4ccccc34)nc2C#N)cc1OC	-23%	?	?	?	-23%	-23%
CCc1ccc(C(=O)N2CCSCC2)s1	-4%	.	.	.	.	.
COc1cccc(-c2cc(C(=O)N3CCN(Cc4ccccc4)CC3)no2)c1	6%	-21%	-16%	11	6%	13%

Bioassay records (PubChem BioAssay)
